High-throughput results: PubChem, Sanford-Burnham Center for Chemical Genomics
ER stress death: ER stress cell death inhibition; CSM14.1 thapsigargin ER stress survival, ATP luminescence; relative survival (cellular ATP), % at 15 µg/mL (by protocol); 0.33% of 48,000 active;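 active = survival measured by cellular ATP above 50% at 15 µg/ml in the first screen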;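 note: cell death triggered by about 15 µM thapsigargin; ATP read 24 h after thapsigargin was added; plate controls were thapsigargin with DMSO for no effect and DMSO without thapsigargin for full effect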
Numbers without * were called inactive. Many of the other results were omitted from the sample, so hits are more common in it than they were.

SMILES | ER stress death
CC(=O)C1=C(C)NC(c2ccccc2)NC1c1ccccc1 (stereo unspecified) | 2
COc1ccc(C(NC(=O)c2ccccc2)c2ccc3cccnc3c2O)cc1 (stereo unspecified) | 7
CCOC(=O)c1c(NC(=O)Cc2ccc(OC)cc2)sc(C(=O)Nc2ccccc2)c1C | 1
COc1ccc(CNc2ccc3c(c2)ncn3C)cc1 | 0
COc1ccc(C)cc1NC(=O)COc1ccc(Br)cc1C | 6
NS(=O)(=O)c1cccc(NC(=O)/C=C/c2cccc([N+](=O)[O-])c2)c1 | 0
CCC1(C)CC(CCNCc2ccc(F)cc2)(c2ccccc2OC)CCO1 (stereo unspecified) | -8
COc1cccc(N2C(=O)C=C(C)C2=O)c1 | 7
Fc1cccc(Cl)c1CSc1nc2ccccc2[nH]1 | 0
Cn1cc(/C=C/c2nc3ccccc3c(=O)n2-c2ccc([N+](=O)[O-])cc2)c2ccccc21 | 6
COc1ccccc1C1Nc2ccccc2NC2=C1C(=O)CC(c1ccccc1)C2 (stereo unspecified) | 0
COc1ccc(N(Cc2ccc(C(=O)NC3CCCCC3)cc2)S(=O)(=O)c2ccccc2)cc1 | 9
COc1cccc(N(CC(=O)Nc2cccc(Br)c2)S(=O)(=O)c2ccccc2)c1 | 8
CCCC(C(=O)O)N1C(=O)/C(=C/c2cccc(O)c2)SC1=S (stereo unspecified) | 11
Cc1ccnc(NC(=O)C(c2ccccc2)c2ccccc2)c1 | 86*
Cc1ccc(C2(c3ccc(C)cc3)CC2C(=O)Nc2ccccc2)cc1 (stereo unspecified) | 6
COc1cc(/C=C2/SC(=S)N(C)C2=O)ccc1OCc1cccc2ccccc12 | 8
CC(C)(C)c1ccc(OCC(=O)N2CCC(Cc3ccccc3)CC2)cc1 | 9
O=C(Nc1cccc(S(=O)(=O)c2cccc(NC(=O)c3cccs3)c2)c1)c1cccs1 | 113*
O=[N+]([O-])c1cccc(S(=O)(=O)Nc2cc(C(F)(F)F)ccc2Cl)c1 | 4
COc1ccc(C2CC(=O)C3=C(C2)Nc2ccccc2NC3c2ccc(C(F)(F)F)cc2)cc1 (stereo unspecified) | 2
CCn1c2ccccc2c2cc(CN3CCN(Cc4ccccc4OC)CC3)ccc21 | -2
CCC(=O)N1c2ccccc2NC2=C(C(=O)CC(C)(C)C2)C1c1ccc(C#N)cc1 (stereo unspecified) | -3
NS(=O)(=O)c1cccc(NC(=O)c2cccs2)c1 | 0
CC(C)(C)c1ccc(C(=O)N2N=C(c3cccnc3)CC2(O)C(F)(F)F)cc1 (stereo unspecified) | 55*
SMILES | ER stress death
COc1ccc(C2Nc3ccccc3NC3=C2C(=O)CC(c2ccccc2)C3)cc1Br (stereo unspecified) | 29
Cc1ccc(Cl)cc1NC(=O)c1cncc(Br)c1 | 5
Cc1ccc(Cl)cc1NC(=O)CSC(N)=O | 8
Cc1cc(/C=C2/SC(=S)NC2=O)c(C)n1-c1cccc(Cl)c1 | 3
O=C(Nc1cccc(NC(=O)c2cccc3ccccc23)c1)c1ccc(Cl)cc1Cl | 9
CCC(=O)N1c2ccccc2NC2=C(C(=O)CC(c3ccc(OC)cc3)C2)C1c1ccccc1 (stereo unspecified) | -1
O=C1CC(c2ccc(Cl)cc2)CC2=C1C(c1cccs1)Nc1ccccc1N2 (stereo unspecified) | 68*
O=C(Nc1cc(C(F)(F)F)ccc1Cl)C1COc2ccccc2O1 (stereo unspecified) | 2
O=S(=O)(NCc1ccc(F)cc1)c1ccc(Cl)cc1 | 1
Cc1ccc2[nH]c(C)c(CC(=O)N/N=C/c3ccc[nH]3)c2c1 | -1
O=C(c1ccccc1)c1cc2c(cc1Br)OCCO2 | 13
CC(C)CC(=O)N1CCN(Cc2ccc3ccccc3c2)CC1 | -3
CCOc1ccc(C(=O)Nc2cc(C)ccn2)cc1[N+](=O)[O-] | 0
COc1ccc(N2C(=O)CC(N3CCN(C(c4ccccc4)c4ccc(Cl)cc4)CC3)C2=O)cc1 (stereo unspecified) | 110*
O=C(Nc1ccc(NC(=O)c2cc3ccccc3o2)cc1)c1cccc(Cl)c1 | 14
COc1cc2c(cc1NCc1ccc3c(c1)OCO3)oc1ccccc12 | -6
Cc1ccccc1C(=O)Nc1ccc(NC(=O)c2cccc(Br)c2)cc1 | 1
O=C(COc1ccc2ccccc2c1)Nc1cccc(NC(=O)c2ccc(Cl)cc2Cl)c1 | 50*
COc1cc(OC)cc(C(=O)Nc2cc(C)ccc2OC)c1 | -2
COc1ccc(CCN2C(=O)/C(=C/c3sccc3C)SC2=S)cc1OC | 6
COc1ccc(C2CC(=O)C3=C(C2)Nc2ccccc2NC3c2ccccc2Br)cc1 (stereo unspecified) | 8
CCn1c2ccccc2c2cc(CN3CCN(C(=O)c4cccs4)CC3)ccc21 | 133*
O=C(NCCOc1ccc(F)cc1)c1ccccc1-c1ccccc1 | 0
COc1nccc(Nc2ccccc2)c1C#N | 2
O=C(Nc1cccc(Br)c1)c1cccs1 | 5
SMILES | ER stress death
CCC(=O)NC(c1ccc(N(C)C)cc1)c1ccc2cccnc2c1O (stereo unspecified) | 59*
COc1ccc(C(=O)N/C(=C/c2ccc(Br)cc2)c2nc3ccccc3[nH]2)cc1 | 6
Cc1ccc(C(=O)N/C(=C/c2cccs2)c2nc3ccccc3[nH]2)cc1 | 62*
COc1ccc(NC(=O)c2ccccc2[N+](=O)[O-])cc1Cl | 8
COc1ccc(CN2CCN(C(=O)c3ccc(-c4ccccc4)cc3)CC2)c(OC)c1 | 129*
CCN(CC)c1ccc(Nc2nc(-c3sc(N)nc3C)cs2)cc1 | 72*
COc1cc(CNc2nc3ccccc3n2CCN2CCCCC2)cc(OC)c1OC | 1
CCOc1cc(C2Nc3ccccc3NC3=C2C(=O)CC(c2ccc(OC)cc2)C3)cc(Br)c1O (stereo unspecified) | 64*
COc1ccc(/C=C/C(=O)Nc2sc3c(c2C#N)CC(C)(C)OC3)cc1OC | -5
COc1ccc(-c2cc(C(=O)Nc3c(Cl)cccc3Cl)c3ccccc3n2)cc1 | 7
COc1ccc(C2CC(=O)C3=C(C2)Nc2ccccc2NC3c2ccccc2C(F)(F)F)cc1OC (stereo unspecified) | 124*
Cc1ccnc(NC(=O)CSc2nc3ccccc3[nH]2)c1 | -1
COc1ccc(C(=O)N2CCN(Cc3cccc(Oc4ccccc4)c3)CC2)cc1OC | 53*
COc1ccc(C2CC(=O)C3=C(C2)Nc2ccccc2NC3c2ccc(C)c([N+](=O)[O-])c2)cc1OC (stereo unspecified) | 4
